# Source: the supplement of paper PMC9262897, “Low-cost anti-mycobacterial drug discovery using engineered E. coli” (Nature Communications, 2022)
# Counter-ions that a name gives are not always drawn. ± gives the standard deviation of the averaged measurements.
# Experiments:
# Test in all cases: growth (OD600 after 10 h); higher = more growth (less inhibition)
# [1] = tested on: E. coli TESEC Alr+ wild-type control; details: compound 0.1 mM; raw OD600 reference: median of DMSO wells 0.241, cell-free background 0.041
# Description: (§1)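 TESEC Mtb Alr E. coli, or the Alr+ wild-type control, in 384-well plates with Prestwick library compounds at 0.1 mM and 1% DMSO, across arabinose induction levels of 1E3 to 1E7 nM. Growth is read as OD600 after 10 h at 37 °C in triplicate biological replicates.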
# E. coli TESEC Mtb Alr [2] = details: compound 0.1 mM
# Description: as §1
# E. coli TESEC Mtb Asd = details: compound 0.1 mM
# Description: (§2)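 TESEC E. coli strains in which the native enzyme is deleted and replaced by arabinose-inducible Mtb Asd, DapB, CysH or TrpD, each grown in its selective medium. Strains were screened against the Prestwick library at 0.1 mM and 1% DMSO in 384-well format at low and high arabinose induction. Growth is read as OD600 after 10 h in triplicate.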
# E. coli TESEC Mtb DapB = details: compound 0.1 mM
# Description: as §2
# [3] = tested on: E. coli TESEC Alr+ wild-type control; details: compound 0.1 mM; raw OD600 reference: median of DMSO wells 0.49, cell-free background 0.052
# Description: (§3)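 TESEC Mtb Alr E. coli (ΔaraC ΔtolC ΔentC Δalr ΔdadX, arabinose-inducible Mtb Alr) or the Alr+ wild-type control strain, grown in defined M9-fructose medium without D-alanine in 96-well plates with Prestwick library compounds at 0.1 mM and 1% DMSO. Low Alr induction is 0.1 µM arabinose and high induction is 10 mM arabinose.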
# E. coli TESEC Mtb Alr [4] = details: compound 0.1 mM; remark: listed apart in the source
# Description: as §3
# [5] = arabinose 1000 nM, raw OD600 reference: median of DMSO wells 0.294, cell-free background 0.041
# [6] = arabinose 10000 nM, raw OD600 reference: median of DMSO wells 0.264, cell-free background 0.041
# [7] = arabinose 100000 nM, raw OD600 reference: median of DMSO wells 0.201, cell-free background 0.041
# [8] = arabinose 1000000 nM, raw OD600 reference: median of DMSO wells 0.193, cell-free background 0.041
# [9] = arabinose 10000000 nM, raw OD600 reference: median of DMSO wells 0.146, cell-free background 0.041
# [10] = arabinose induction (level): High, raw OD600 reference: median of DMSO wells 0.331, cell-free background 0.041
# [11] = arabinose induction (level): Low, raw OD600 reference: median of DMSO wells 0.417, cell-free background 0.041
# [12] = arabinose induction (level): High, raw OD600 reference: median of DMSO wells […], cell-free background 0.041
# [13] = arabinose induction (level): Low, raw OD600 reference: median of DMSO wells 0.227, cell-free background 0.041
# [14] = arabinose 100 nM, raw OD600 reference: median of DMSO wells 0.413, cell-free background 0.052
# [15] = arabinose 10000000 nM, raw OD600 reference: median of DMSO wells […], cell-free background 0.052
SMILES,growth [1],growth (E. coli TESEC Mtb Alr [2]; [5]),growth (E. coli TESEC Mtb Alr [2]; [6]),growth (E. coli TESEC Mtb Alr [2]; [7]),growth (E. coli TESEC Mtb Alr [2]; [8]),growth (E. coli TESEC Mtb Alr [2]; [9]),growth (E. coli TESEC Mtb Asd; [10]),growth (E. coli TESEC Mtb Asd; [11]),growth (E. coli TESEC Mtb DapB; [12]),growth (E. coli TESEC Mtb DapB; [13]),growth [3],growth (E. coli TESEC Mtb Alr [4]; [14]),growth (E. coli TESEC Mtb Alr [4]; [15])
CCC[C@@H]1C[C@@H](C(=O)N[C@@H]([C@H]2O[C@H](SC)[C@H](O)[C@@H](O)[C@H]2O)[C@H](C)Cl)N(C)C1 [Clindamycin hydrochloride],0.0527 ± 0.0012,0.048 ± 0.0007,0.04127 ± 0.0004,0.0497 ± 0.00055,0.04133 ± 0.00032,0.0496 ± 0.00085,0.0699 ± 0.0019,0.0715 ± 0.0033,0.0755 ± 0.0023,0.0766 ± 0.0063,0.0771 ± 0.0023,0.15 ± 0.014,0.0594 ± 0.0027
O=C(Nc1ccccc1)OCC(CN1CCCCC1)OC(=O)Nc1ccccc1 (configuration not stated) [Diperodon hydrochloride],0.193 ± 0.0045,0.249 ± 0.0066,0.259 ± 0.0044,0.231 ± 0.037,0.0876 ± 0.0038,0.154 ± 0.0081,0.235 ± 0.019,0.345 ± 0.065,0.2 ± 0.0073,0.223 ± 0.038,0.405 ± 0.02,0.426 ± 0.0081,0.243 ± 0.028
O=C(O)c1cc(-c2ccc(F)cc2F)ccc1O [Diflunisal],0.128 ± 0.0035,0.151 ± 0.018,0.105 ± 0.0038,0.119 ± 0.003,0.086 ± 0.0022,0.112 ± 0.0029,0.218 ± 0.059,0.139 ± 0.0027,0.172 ± 0.0032,0.17 ± 0.0045,0.279 ± 0.0091,0.248 ± 0.052,0.136 ± 0.006
C[C@@H](O[C@H]1OCCN(Cc2n[nH]c(=O)[nH]2)[C@H]1c1ccc(F)cc1)c1cc(C(F)(F)F)cc(C(F)(F)F)c1 [Aprepitant],0.136 ± 0.0085,0.107 ± 0.0059,0.116 ± 0.033,0.0735 ± 0.0056,0.0675 ± 0.0089,0.0777 ± 0.0096,0.0693 ± 0.0052,0.0731 ± 0.019,0.128 ± 0.015,0.089 ± 0.023,0.386 ± 0.22,0.442 ± 0.012,0.0589 ± 0.0033
CCN(CC)Cc1cc(Nc2ccnc3cc(Cl)ccc23)ccc1O [Amodiaquin dihydrochloride dihydrate],0.16 ± 0.0068,0.229 ± 0.0059,0.269 ± 0.003,0.181 ± 0.0097,0.102 ± 0.0085,0.203 ± 0.0054,0.179 ± 0.011,0.387 ± 0.051,0.209 ± 0.017,0.28 ± 0.06,0.527 ± 0.047,0.4131 ± 0.00099,0.322 ± 0.0054
CC(C)(C)NCC(O)c1cc(O)cc(O)c1 (configuration not stated) [Terbutaline hemisulfate],0.251 ± 0.0065,0.301 ± 0.0057,0.265 ± 0.0072,0.238 ± 0.047,0.1766 ± 0.0011,0.163 ± 0.0049,0.293 ± 0.03,0.385 ± 0.042,0.226 ± 0.004,0.221 ± 0.013,0.504 ± 0.051,0.402 ± 0.0092,0.354 ± 0.026
O=C(O)c1cn(C2CC2)c2cc(N3CCNCC3)c(F)cc2c1=O [Ciprofloxacin hydrochloride monohydrate],0.0408 ± 0.00053,0.0398 ± 0.0012,0.0399 ± 0.0009,0.0402 ± 0.0002,0.0391 ± 0.00026,0.0402 ± 0.00036,0.0484 ± 0.0012,0.0498 ± 0.001,0.049 ± 0.00046,0.0712 ± 0.04,0.0505 ± 0.0005,0.0528 ± 0.00085,0.0527 ± 0.0033
Cc1c(NC(C)C)c(=O)n(-c2ccccc2)n1C [Isopyrin hydrochloride],0.2426 ± 0.0023,0.304 ± 0.017,0.265 ± 0.004,0.229 ± 0.0067,0.211 ± 0.0094,0.141 ± 0.0042,0.29 ± 0.04,0.429 ± 0.036,0.218 ± 0.019,0.268 ± 0.032,0.44 ± 0.036,0.393 ± 0.0061,0.351 ± 0.016
C=CC1=C(C(=O)O)N2C(=O)[C@@H](NC(=O)/C(=N\O)c3csc(N)n3)[C@H]2SC1 [Cefdinir],0.0391 ± 0.00064,0.0401 ± 0.0026,0.0401 ± 0.00087,0.038 ± 0.0008,0.0415 ± 0.0031,0.0408 ± 0.0009,0.0771 ± 0.0071,0.0475 ± 0.00091,0.0548 ± 0.003,0.0595 ± 0.015,0.0483 ± 0.0014,0.0463 ± 0.00075,0.0569 ± 0.0017
Cc1ncc([N+](=O)[O-])n1CC(O)CCl (configuration not stated) [Ornidazole],0.233 ± 0.0094,0.282 ± 0.012,0.268 ± 0.007,0.225 ± 0.019,0.177 ± 0.0086,0.1385 ± 0.00036,0.381 ± 0.015,0.421 ± 0.028,0.191 ± 0.0088,0.218 ± 0.031,0.43 ± 0.049,0.409 ± 0.0059,0.369 ± 0.02
C[C@]12CCC(=O)C=C1C=C[C@@H]1[C@@H]2CC[C@@]2(C)[C@H]1CC[C@@]21CCC(=O)O1 [Canrenone],0.129 ± 0.0013,0.139 ± 0.0075,0.097 ± 0.0013,0.131 ± 0.0077,0.0738 ± 0.0044,0.126 ± 0.0083,0.217 ± 0.055,0.227 ± 0.042,0.139 ± 0.011,0.174 ± 0.0092,0.282 ± 0.014,0.363 ± 0.0069,0.144 ± 0.031
CN(C)c1nc(N(C)C)nc(N(C)C)n1 [Altretamine],0.251 ± 0.0091,0.315 ± 0.018,0.254 ± 0.0079,0.209 ± 0.0047,0.176 ± 0.008,0.163 ± 0.009,0.475 ± 0.017,0.436 ± 0.037,0.217 ± 0.015,0.267 ± 0.019,0.618 ± 0.023,0.404 ± 0.017,0.317 ± 0.02
CN1C(=O)OC(C)(C)C1=O [Trimethadione],0.242 ± 0.0071,0.283 ± 0.0076,0.269 ± 0.012,0.202 ± 0.014,0.185 ± 0.0082,0.1382 ± 0.00081,0.297 ± 0.098,0.409 ± 0.037,0.193 ± 0.0086,0.229 ± 0.042,0.553 ± 0.073,0.423 ± 0.011,0.344 ± 0.02
CCN(CC)C(=O)C1(c2ccccc2)CC1CN (configuration not stated) [Milnacipran hydrochloride],0.233 ± 0.011,0.298 ± 0.0046,0.271 ± 0.0097,0.202 ± 0.006,0.182 ± 0.02,0.151 ± 0.0028,0.239 ± 0.024,0.385 ± 0.033,0.203 ± 0.016,0.259 ± 0.026,0.547 ± 0.052,0.424 ± 0.014,0.322 ± 0.0073
